HSV replic up: HSV replication enhancement; AID 1956; HSV replication augmentation in cells, fold increase; maximum fold increase; 220,000 tested, 0.005% active; in the data active = maximum fold increase above about 1.5; tested in PC3 cells
DTT redox prof: compounds producing H2O2 with reducing agent – biochemical, NIH compound library profiling, artefact control for MLSCN library redox annotation, primary screen; AID 878; 200,000 tested, 0.03% active; activation, % at 10 µM; DTT-dependent redox cycling H2O2, phenol red/HRP absorbance; 100% = 100 µM peroxide control, 0% = buffer;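 active = activation of at least 50% relative to the plate's high and low controls in the primary single-dose screen; inactive = activation below 50%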;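 note: compound incubated with DTT at 0.8 mM final as the reducing agent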
Wee1 degr inh: blocks degradation of human Wee1 kinase; HeLa Luc-Wee1K328M stability, luciferase luminescence; 100% = proteasome inhibitor MG132 effect; reporter increase, % at 5 µM; 220,000 tested, 1.2% active; AID 1321;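 active = activation above the mean of all tested compounds plus 3 SD, set per screening run, cut at about 8.8% in these data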;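 note: cells exposed to compound for 20 h before luminescence read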
Hsp70 act: transcriptional activators of Hsp70; 200,000 tested, 0.04% active; activation, % at 10 µM; HeLa Hsp70 promoter luciferase reporter, luminescence; scaled: vehicle 0, proteasome-inhibitor control 100%;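 active = activation above the mean across all tested compounds plus 3 SD, cutoff set per campaign, cut at about 5.5% in these data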
p97 ATPase inh: inhibitors of human p97 ATPase; AID 1481; 220,000 tested, 0.42% active; recombinant p97 ATPase, Kinase-Glo ATP luminescence, 3 h; inhibition, % at 8 µM; in the data active = inhibition above about 15%
Target sequence (P55072 whole entry, looked up): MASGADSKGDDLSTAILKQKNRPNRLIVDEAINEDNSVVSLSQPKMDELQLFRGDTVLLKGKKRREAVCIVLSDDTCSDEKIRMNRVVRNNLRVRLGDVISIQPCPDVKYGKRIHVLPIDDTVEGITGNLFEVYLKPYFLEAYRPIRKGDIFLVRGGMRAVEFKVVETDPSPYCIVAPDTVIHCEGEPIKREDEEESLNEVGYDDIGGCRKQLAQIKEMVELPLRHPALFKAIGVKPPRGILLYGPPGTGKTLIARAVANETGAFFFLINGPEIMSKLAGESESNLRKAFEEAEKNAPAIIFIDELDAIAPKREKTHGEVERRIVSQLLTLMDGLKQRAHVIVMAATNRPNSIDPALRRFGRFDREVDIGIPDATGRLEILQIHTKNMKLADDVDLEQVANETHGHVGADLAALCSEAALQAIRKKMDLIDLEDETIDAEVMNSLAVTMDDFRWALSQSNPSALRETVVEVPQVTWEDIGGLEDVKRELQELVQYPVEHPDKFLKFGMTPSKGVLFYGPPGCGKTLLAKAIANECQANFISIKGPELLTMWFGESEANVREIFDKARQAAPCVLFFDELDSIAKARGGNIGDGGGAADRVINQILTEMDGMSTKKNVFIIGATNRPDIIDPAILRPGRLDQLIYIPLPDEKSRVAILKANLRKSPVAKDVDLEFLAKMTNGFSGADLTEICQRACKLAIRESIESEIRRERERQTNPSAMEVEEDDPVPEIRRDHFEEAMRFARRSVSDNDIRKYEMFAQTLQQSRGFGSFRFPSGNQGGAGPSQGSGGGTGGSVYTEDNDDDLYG
Large screens that a line does not name were inactive. The list is not random: actives were taken first. Their share in the collection is about 1.6%.

Fc1cccc(Nc2nc(Cl)nc(Cl)n2)c1	none
O=C(N/N=C/C=C\c1ccccc1)c1cnccn1	none
COc1ccc(CNC(=O)N[C@H](C(=O)O)C(C)C)cc1OC	none (no result: DTT redox prof, Hsp70 act)
O=C(N/N=C/C=C/c1ccccc1)c1ccccn1	Wee1 degr inh 8.9 (no result: DTT redox prof, Hsp70 act)
Cc1ccc(Sc2ccc([N+](=O)[O-])cc2[N+](=O)[O-])nc1	none
Cc1nc(N2CCC(C)CC2)c(C#N)c(C)c1[N+](=O)[O-]	none
NC(=O)C1CCN(C(=S)NCc2ccc3c(c2)OCO3)CC1	none
CCOC(=O)c1c(C)[nH]c(NC(=O)Nc2c(C)n(C)n(-c3ccccc3)c2=O)c1C	none
Fc1cccc(Cl)c1CNC(c1ccccc1)c1ccccc1	Wee1 degr inh 9.1
COC(=O)c1ccc(NC(=O)CCNS(=O)(=O)c2cccc3nonc23)cc1	Wee1 degr inh 9.1
O=C(NNC(=O)c1ccc(Cl)cc1Cl)Nc1ccccc1	none
O=C(N/N=C/C=C/c1ccccc1)c1n[nH]c2c1CCC2	Wee1 degr inh 9.1 (no result: HSV replic up)
FC(F)(F)c1cc(N2CCN(Cc3ccccc3)CC2)c2ccccc2n1	Wee1 degr inh 10.2 (no result: DTT redox prof, Hsp70 act)
CN1CCN(c2ccc(S(=O)(=O)N3CCCCC3)cn2)CC1	none
CC(=O)C1=NN(c2ccccc2)C(c2cccs2)N1c1ccccc1 (configuration not stated)	HSV replic up 1.53
Cc1ccc(NC(=O)Cc2noc3ccccc23)c(C)c1	none
Cc1cc(N2C3CCC2CC(O)(c2ccc(F)cc2)C3)nc(-c2ccccc2)n1 (configuration not stated)	none
CN(CCc1ccccc1)Cc1nc(-c2cnccn2)no1	none
O=C1c2ccccc2NC(c2ccc(F)cc2)N1Cc1ccco1 (configuration not stated)	none
Cc1ccnc(Sc2ccc([N+](=O)[O-])cc2[N+](=O)[O-])n1	p97 ATPase inh 15.9
COc1cccc2cc(-c3cn4cccc(C)c4n3)c(=O)oc12	none
Oc1cccc(-c2nc3ccc4ccccc4c3c3c2CCC3)c1	Wee1 degr inh 9.1
O=c1/c(=C\c2ccc(F)cc2)sc2n1CCCN=2	Wee1 degr inh 9.3
CCN1CCCC1CNC(=O)C1CCN(C(=O)c2cc3sccc3n2Cc2ccc(F)cc2)CC1 (configuration not stated)	Wee1 degr inh 12
O=C(COC(=O)/C=C/c1ccc(Cl)cc1Cl)NCc1ccco1	Wee1 degr inh 9.7
CCCC(=O)Nc1ccc(NC(=O)c2ccccc2)nc1	Wee1 degr inh 10.3 (no result: DTT redox prof, Hsp70 act)
O=C(c1ccc(Br)o1)N1CCCc2ccccc21	none
Cc1cc(C)c2c(c1)cc(C)c1nnc(SCC(=O)Nc3ccc(S(=O)(=O)N4CCCCC4)cc3)n12	none
COc1ccc(-c2coc3cc(O)cc(O)c3c2=O)cc1	Wee1 degr inh 10.1
O=C(NCC1CCCO1)c1ccc(/C=N/O)nc1 (configuration not stated)	none
COC(=O)c1ccc(/C=N/NC(=S)NCCN2CCOCC2)cc1	none
O=c1/c(=C/c2ccc(O)cc2)sc2n1CCCN=2	none
Cc1ccc(S(=O)(=O)N2CCCCC2)cc1C(=O)c1nccn1C	none
CCn1c(Cc2ccccc2)n[nH]c1=S	none (no result: DTT redox prof, Hsp70 act)
CC(C)Sc1nc(SCC(=O)NCc2ccco2)c2c3c(sc2n1)COC(C)(C)C3	Wee1 degr inh 9.8
Cc1occc1C(=O)NC(C)CCc1ccccc1 (configuration not stated)	none
CCCN(CCC)CCCNC(=O)CS(=O)Cc1nc(-c2ccc(OC)c(OC)c2)oc1C (configuration not stated)	none
CC(=O)Nc1ccc(S(=O)(=O)NCc2ccc3c(c2)cc(C)n3C)cc1	p97 ATPase inh 17
CN(C)CC(CCC(CN(C)C)C(=O)c1ccccc1)C(=O)c1ccccc1 (configuration not stated)	Wee1 degr inh 11 (no result: DTT redox prof, Hsp70 act)
CCOC(=O)Cc1c(C)nc2c(-c3ccc(Cl)cc3)c[nH]n2c1=O	Wee1 degr inh 9.8 (no result: HSV replic up)
Cc1ccc(S(=O)(=O)Nc2ccc(O)c(Sc3ncn[nH]3)c2)cc1	none
O=C(NCCCN1CCOCC1)c1cc2ccccc2oc1=O	none
CC(C)Nc1nc(SC(C)C(=O)Nc2ccccc2)nc(N(C)C)n1 (configuration not stated)	Wee1 degr inh 10.3
N#Cc1ccc(C(=O)Nc2nnc(-c3ccccn3)o2)cc1	Wee1 degr inh 9.4
O=C(CC1C(=O)NCCN1Cc1c(F)cccc1Cl)NCCc1ccccn1 (configuration not stated)	Wee1 degr inh 9.5
O=C(Nc1nnc(-c2cccs2)o1)c1cc(-c2ccccc2)nc2ccccc12	Wee1 degr inh 9.5 (no result: HSV replic up)
CCOc1cc(NC(=S)NCCCN2CCOCC2)c(OCC)cc1NC(=O)c1cccs1	Wee1 degr inh 9.5
C=CCc1ccc2oc(C(=O)OCC)cc(=O)c2c1O	Wee1 degr inh 10.2 (no result: DTT redox prof, Hsp70 act)
CC1CCC2C(=O)N(c3ccccc3OC(=O)c3ccccc3F)C(=O)C2C1 (configuration not stated)	Wee1 degr inh 9.5
Cc1ccc2nc(-c3ccc(NC(=O)CN4CCN(C(=O)c5ccco5)CC4)cc3)sc2c1	Wee1 degr inh 10.9
CCOCC(=O)Nc1c(C(=O)Nc2ccc3c(c2)OCCO3)oc2ccccc12	none
CCOC(=O)N1CCN(c2ccccc2OC)CC1	Wee1 degr inh 9.6 (no result: DTT redox prof, Hsp70 act)
Cc1ccc(C(CC(=O)c2ccco2)SCCO)cc1 (configuration not stated)	Wee1 degr inh 10.6
Cc1cccc(NC(=O)CCNS(=O)(=O)c2cccc3nonc23)c1	none
COc1ccc(C(=O)N[C@H](C(=O)Nc2nc3c(s2)CCCC3)C(C)C)cc1	Wee1 degr inh 10.2
COC(=O)/C(C#N)=C/c1c(Oc2cccc(C)c2)nc2ccccn2c1=O	none (no result: DTT redox prof, Hsp70 act)
CCOC(=O)c1sc(NC(=S)NC(=O)C23CC4CC(CC(C4)C2)C3)cc1C	Wee1 degr inh 9.4
COc1ccccc1N1CCN(C(=O)c2ccc(CS(=O)(=O)c3ccccc3OC)o2)CC1	Wee1 degr inh 9.8
CCn1c(CSCc2ccccc2)n[nH]c1=S	Wee1 degr inh 9.1
Cc1nnc(SCC(=O)Nc2nc3c(s2)CC(C)CC3)s1 (configuration not stated)	Wee1 degr inh 8.9
Cc1ccc2nc(CSc3nnc(-c4ccncc4)n3C)cc(=O)n2c1	none (no result: HSV replic up)
CN(C)CCC(c1ccc(Cl)cc1)c1ccccn1 (configuration not stated)	none
CCN(C(=O)COC(=O)c1cc(-c2ccccc2)nn1-c1ccccc1)C1CCS(=O)(=O)C1 (configuration not stated)	Wee1 degr inh 10.0
O=C(O)CCNS(=O)(=O)c1ccc2c(c1)OCCCO2	Wee1 degr inh 9.8

Screens: PubChem, several laboratories
